Test results taken from PubChem BioAssay AID743381 (National Center for Advancing Translational Sciences (NCATS), 2014).
Results filed as inconclusive are left out. Activity calls are given as the source filed them. Calls come from the whole dose curve; as a rule, active = well fitted inhibition curve with a large enough effect; inconclusive = small, poorly fitted or top-dose-only effect; inactive = flat fitted curve, though single readings scatter.

Target: Phosphatidylinositol 5-phosphate 4-kinase type-2 alpha (Homo sapiens) (UniProt P48426)
Assay: qHTS for Inhibitors of PI5P4K: PI5P4K-alpha Confirmatory Assay for Probe SAR
Conditions: Purified PI5P4Kalpha, ADP-Glo luminescence, 60 min; series mostly up to 76.9 µM
Description: In addition to finding PI5P, we discovered the type II phosphatidylinositol 5-phosphate 4-kinase (PI5P4K) family (alpha, beta, gamma isoforms) that catalyze the conversion of PI5P to PI(4,5)P2. Alternatively, PI(4,5)P2 can also be synthesized through phosphatidylinositol-4-phosphate (PI4P) by the type I phosphatidylinositol 4-phosphate 5-kinases (PI4P5K). These PI5P4K enzymes therefore represent one way by which cells can regulate endogenous PI5P levels and play important roles in insulin signaling and in stress responses. […] A qHTS PI5P4Kalpha ADP-Glo assay was developed to identify specific modulators of human PI5P4K, phosphatidylinositol-5-phosphate 4-kinase (Type II PIPK). This assay was screened against the MLSMR containing ~400,000 small molecules (PubChem AID 652105). The same assay was used to validate subsequent Medicinal Chemistry efforts on the active compounds and its analogs. Inhibition of the enzyme activity (signal decrease) is the desired outcome for this assay. Davis et al., PLoS One. 2013; 8(1):e54127. NIH Chemical Genomics Center [NCGC] NIH Molecular Libraries Probe Centers Network [MLPCN] MLPCN Grant: MH096575 Assay Submitter (PI): Atsuo Sasaki, Beth Israel Deaconess Medical Center
Two microliter of PI5P4Kalpha/substrate buffer (columns 1-2, 5-48) was dispensed into Greiner white solid bottom 1536-well assay plates; column 3 received only PI5P4Kalpha buffer as no substrate control; column 4 receives only substrate buffer as no PI5P4Kalpha controls. Final assay buffer consists of 0.038 M HEPES pH 7.4, 0.28 mM EGTA, 0.1 % CHAPS, and 5% DMSO (final concentration). Compounds were then transferred via Kalypsys pin tool equipped with 1536-pin array. Following addition of compound, 1 uL of ATP (5 uM final concentration) was added to initiate the reaction. ATP was diluted in an assay buffer consisting of 0.02 M HEPES pH 7.4, 60 mM MgCl2, 15 uM ATP, and 0.1% CHAPS. The plates were then incubated at room temperature for 60 minutes. ADP-Glo reagent 1 was added and plates incubated for 45 minutes. ADP-Glo reagent 2 was added and the plates were incubated for 30 minutes. The plates were transferred to a ViewLux high-throughput CCD imager (PerkinElmer) wherein single end-point measurements of luminescence were acquired using a clear filter.

Sequence of Phosphatidylinositol 5-phosphate 4-kinase type-2 alpha (Homo sapiens) (P48426 whole entry, looked up): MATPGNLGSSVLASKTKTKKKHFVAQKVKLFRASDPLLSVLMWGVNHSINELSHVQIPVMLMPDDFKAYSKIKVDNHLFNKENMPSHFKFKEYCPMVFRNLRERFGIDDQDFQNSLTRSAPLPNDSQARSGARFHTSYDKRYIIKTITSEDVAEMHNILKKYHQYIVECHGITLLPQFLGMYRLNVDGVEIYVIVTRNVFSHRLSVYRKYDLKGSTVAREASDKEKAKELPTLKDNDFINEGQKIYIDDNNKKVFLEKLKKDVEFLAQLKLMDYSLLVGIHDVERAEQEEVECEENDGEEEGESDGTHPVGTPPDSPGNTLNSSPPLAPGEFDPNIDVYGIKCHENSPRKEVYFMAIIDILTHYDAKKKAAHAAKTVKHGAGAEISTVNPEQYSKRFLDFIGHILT

Potency, active:
Cc1cccc2c1NC(=O)/C2=C/c1cc(Cl)c(O)c(Cl)c1 547 nM
O=C1Nc2ccccc2/C1=C/c1cccc(C(=O)O)c1 10900 nM
O=C1Nc2ccccc2/C1=C\c1ccc(O)cc1 24400 nM
O=C1Nc2ccccc2/C1=C\c1cc(F)c(O)c(F)c1 487 nM
COc1ccc(/C=C2/C(=O)Nc3ccccc32)cc1O 772 nM
O=C1Nc2ccccc2/C1=C/c1cc(Cl)c(O)c(Cl)c1 867 nM
O=C1Nc2ccccc2/C1=C\c1cc(Br)c(O)c(Br)c1 1220 nM
COc1cc(/C=C2/C(=O)Nc3ccccc32)cc(OC)c1O 30700 nM
O=C1Nc2ccccc2C12CC2c1cc(Cl)c(O)c(Cl)c1 (centres undefined) 10900 nM
O=C1Nc2cccc(Cl)c2/C1=C\c1cc(Cl)c(O)c(Cl)c1 3070 nM
O=C1Nc2ccccc2/C1=C\c1ccc([N+](=O)[O-])cc1 2740 nM
O=C1Nc2ccccc2/C1=C\c1ccc(O)c(F)c1 2180 nM
COc1cc(/C=C2\C(=O)Nc3ccccc32)ccc1O 19400 nM

Potency, inactive:
O=C1Nc2ccccc2/C1=C/c1ccc[nH]1
